Results on five compounds are retold here after PubChem BioAssay.

Activity calls are given as the source filed them.

Assay [1] is described as follows: small molecules captured by biotinylated probe aFSTL3 – biochemical, small-molecule microarray, fluorescence 635/667, stem cell growth factor project, primary screen (AID 1064).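 Also: measures binding of the biotinylated anti-FSTL3 antibody to printed compounds.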 Conditions: higher = more signal.
A short description of assay [2]: binders from COS7 lysate, DM2A8 probe, primary screen, torsin A project, cell lysate, small-molecule microarray, fluorescence 635/667 (AID 1065). Conditions: higher = more signal, COS7 lysate expressing mutant human TOR1A.
Assay [3] is described as follows: small molecules captured by biotinylated probe aFGF2 – biochemical, small-molecule microarray, fluorescence 635/667, stem cell growth factor project, primary screen (AID 1067).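 Also: measures binding of biotinylated aFGF2 protein to printed compounds on slides; z-score merges feature fluorescence and signal-to-noise across triplicate slides.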 Conditions: higher = more signal.
Assay [4] is described as follows: small molecules captured by biotinylated probe aFGF10 – biochemical, small-molecule microarray, fluorescence 635/667, stem cell growth factor project, primary screen (AID 1071).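 Also: score merges 667 nm spot intensity and signal to noise from triplicate slides.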 Conditions: higher = more signal.
For assay [5], the target named is Neurogenic locus notch homolog protein 2 (Homo sapiens) (UniProt Q04721). As to the kind of experiment: small molecules binding Notch2 protein – biochemical, small-molecule microarray, 635 nm fluorescence, stem cell growth factors, primary screen (AID 1073). The following applies: higher = more signal.
For assay [6], the target named is Pro-neuregulin-1, membrane-bound isoform (Homo sapiens) (UniProt Q02297). As to the kind of experiment: small molecules binding neuregulin-1 protein – biochemical, small-molecule microarray, fluorescence 635/667, psychiatric disease protein project, primary screen (AID 1075).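 Also: score combines 667 nm spot fluorescence with signal to noise.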 The following applies: NRG1 binding, 635 nm fluorescence, higher = more signal.
The test system of assay [7] is Neuregulin-1 EGF-like domain. As to the kind of experiment: small molecules binding NRG1 EGF domain – biochemical, small-molecule microarray, 635 nm fluorescence, primary screen (AID 1081).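 Also: binding of the protein to compounds printed on small-molecule microarray slides.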 Conditions: higher = more signal.
A short description of assay [8]: FRG1 expression reporter modulators in myotubes – cell-based, C2C12 myotubes, firefly/Renilla luciferase, luminescence, FRG1 inhibition for FSHD, primary screen (AID 1084). Conditions: FRG1 promoter luciferase, higher = more signal, called active from +8 up or from −8 down.
The nature of assay [9]: small molecules captured by biotinylated probe aFST – biochemical, small-molecule microarray, fluorescence 635/667, stem cell growth factor project, primary screen (AID 1086).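 Also: score merges 667 nm fluorescence with signal-to-noise of each printed compound spot.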 Conditions: higher = more signal.
Assay [10] in a line: binders of probe aHhip on microarray, primary screen, stem cell growth factor project, biochemical, small-molecule microarray, fluorescence 635/667 (AID 1087).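 Also: score merges spot fluorescence at 667nm with spot signal to noise ratio.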 The following applies: higher = more signal.
Assay [11] concerns PRMT1 (protein arginine N-methyltransferase 1). In words: small molecules binding arginine methyltransferase PRMT1 – biochemical, small-molecule microarray, 635 nm fluorescence, primary screen (AID 1088).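 Also: binding of Prmt1 protein to compounds spotted on small-molecule microarray slides.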 The following applies: higher = more signal.
Assay [12] in a line: growth effects on S. cerevisiae YJM789 – YJM789 clinical isolate, OD600, 24 h, basal, primary screen (AID 1089).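 Also: growth of clinical yeast isolate S. cerevisiae YJM 789 seeded 1000 cells per well; test concentration not given here.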 Conditions: higher = more signal, called active from +8 up or from −8 down.
Assay [13] can be described thus: S. pombe growth modifiers, basal conditions – strain 972, OD600, 24 h, no modulator, primary screen (AID 1090).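 Also: basal condition with compound alone and no growth modifier present; test concentration not given here.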 The following applies: S. pombe 972 growth, higher = more signal, called active from +8 up or from −8 down.
Assay [14] is described as follows: budding yeast growth modifiers under rapamycin – strain BY4716, OD600, 96 h, primary screen (AID 1091). Also: test concentration not given here. The following applies: S. cerevisiae BY4716 + rapamycin, higher = more signal, called active from +8 up or from −8 down.
The target of assay [15] is Torsin-1A-interacting protein 2 (Homo sapiens) (UniProt Q8NFQ8). As to the kind of experiment: small molecules binding lysate-expressed LULL1 – cell lysate, human LULL1 lysate, 635/667 nm fluorescence, primary screen (AID 1092).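 Also: probe is lysate of COS7 cells overexpressing human LULL1; score merges per-feature 667 nm fluorescence with signal-to-noise.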 Conditions: small-molecule microarray, hLULL1 lysate binding, 635 nm fluorescence; higher = more signal.
Assay [16] can be described thus: optical density change of DRC41 E. coli – strain DRC41, OD650, 24 h, E. coli filamentation project, primary screen (AID 1093).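 Also: MC1000 strain lacking acrAB efflux and sulA so SOS filamentation is blocked; test concentration not given here.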 Conditions: E. coli DRC41 growth, higher = more signal, called active from +8 up or from −8 down.
A short description of assay [17]: probe aLefty2 binding to arrayed compounds – biochemical, biotinylated probe, 635/667 nm fluorescence, primary screen (AID 1094).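 Also: score merges spot fluorescence near 667 nm with spot signal-to-noise ratio.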 The following applies: small-molecule microarray, higher = more signal.
Assay [18] relates to Noggin (protein binding on small-molecule microarray). In words: small molecules binding Noggin protein – biochemical, 635/667 nm fluorescence, primary screen (AID 1095).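 Also: score merges 667 nm feature fluorescence with signal to noise over triplicate slides.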 Conditions: 635 nm fluorescence, higher = more signal.
Assay [19] concerns the target Neurogenic locus notch homolog protein 3 (Homo sapiens) (UniProt Q9UM47). In words: small molecules binding NOTCH3 protein – biochemical, 635/667 nm fluorescence, primary screen (AID 1096). Conditions: small-molecule microarray, 635 nm fluorescence, higher = more signal.
The nature of assay [20]: probe aEGFR binding to arrayed compounds – biochemical, biotinylated probe, 635/667 nm fluorescence, primary screen (AID 1097).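 Also: probe is a biotinylated anti-EGFR antibody binding compounds printed on slides; score combines fluorescence near 667 nm and signal to noise of each spot.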 Conditions: small-molecule microarray, higher = more signal.

Sequence of Neurogenic locus notch homolog protein 2 (Homo sapiens) (Q04721 whole entry, looked up, canonical isoform): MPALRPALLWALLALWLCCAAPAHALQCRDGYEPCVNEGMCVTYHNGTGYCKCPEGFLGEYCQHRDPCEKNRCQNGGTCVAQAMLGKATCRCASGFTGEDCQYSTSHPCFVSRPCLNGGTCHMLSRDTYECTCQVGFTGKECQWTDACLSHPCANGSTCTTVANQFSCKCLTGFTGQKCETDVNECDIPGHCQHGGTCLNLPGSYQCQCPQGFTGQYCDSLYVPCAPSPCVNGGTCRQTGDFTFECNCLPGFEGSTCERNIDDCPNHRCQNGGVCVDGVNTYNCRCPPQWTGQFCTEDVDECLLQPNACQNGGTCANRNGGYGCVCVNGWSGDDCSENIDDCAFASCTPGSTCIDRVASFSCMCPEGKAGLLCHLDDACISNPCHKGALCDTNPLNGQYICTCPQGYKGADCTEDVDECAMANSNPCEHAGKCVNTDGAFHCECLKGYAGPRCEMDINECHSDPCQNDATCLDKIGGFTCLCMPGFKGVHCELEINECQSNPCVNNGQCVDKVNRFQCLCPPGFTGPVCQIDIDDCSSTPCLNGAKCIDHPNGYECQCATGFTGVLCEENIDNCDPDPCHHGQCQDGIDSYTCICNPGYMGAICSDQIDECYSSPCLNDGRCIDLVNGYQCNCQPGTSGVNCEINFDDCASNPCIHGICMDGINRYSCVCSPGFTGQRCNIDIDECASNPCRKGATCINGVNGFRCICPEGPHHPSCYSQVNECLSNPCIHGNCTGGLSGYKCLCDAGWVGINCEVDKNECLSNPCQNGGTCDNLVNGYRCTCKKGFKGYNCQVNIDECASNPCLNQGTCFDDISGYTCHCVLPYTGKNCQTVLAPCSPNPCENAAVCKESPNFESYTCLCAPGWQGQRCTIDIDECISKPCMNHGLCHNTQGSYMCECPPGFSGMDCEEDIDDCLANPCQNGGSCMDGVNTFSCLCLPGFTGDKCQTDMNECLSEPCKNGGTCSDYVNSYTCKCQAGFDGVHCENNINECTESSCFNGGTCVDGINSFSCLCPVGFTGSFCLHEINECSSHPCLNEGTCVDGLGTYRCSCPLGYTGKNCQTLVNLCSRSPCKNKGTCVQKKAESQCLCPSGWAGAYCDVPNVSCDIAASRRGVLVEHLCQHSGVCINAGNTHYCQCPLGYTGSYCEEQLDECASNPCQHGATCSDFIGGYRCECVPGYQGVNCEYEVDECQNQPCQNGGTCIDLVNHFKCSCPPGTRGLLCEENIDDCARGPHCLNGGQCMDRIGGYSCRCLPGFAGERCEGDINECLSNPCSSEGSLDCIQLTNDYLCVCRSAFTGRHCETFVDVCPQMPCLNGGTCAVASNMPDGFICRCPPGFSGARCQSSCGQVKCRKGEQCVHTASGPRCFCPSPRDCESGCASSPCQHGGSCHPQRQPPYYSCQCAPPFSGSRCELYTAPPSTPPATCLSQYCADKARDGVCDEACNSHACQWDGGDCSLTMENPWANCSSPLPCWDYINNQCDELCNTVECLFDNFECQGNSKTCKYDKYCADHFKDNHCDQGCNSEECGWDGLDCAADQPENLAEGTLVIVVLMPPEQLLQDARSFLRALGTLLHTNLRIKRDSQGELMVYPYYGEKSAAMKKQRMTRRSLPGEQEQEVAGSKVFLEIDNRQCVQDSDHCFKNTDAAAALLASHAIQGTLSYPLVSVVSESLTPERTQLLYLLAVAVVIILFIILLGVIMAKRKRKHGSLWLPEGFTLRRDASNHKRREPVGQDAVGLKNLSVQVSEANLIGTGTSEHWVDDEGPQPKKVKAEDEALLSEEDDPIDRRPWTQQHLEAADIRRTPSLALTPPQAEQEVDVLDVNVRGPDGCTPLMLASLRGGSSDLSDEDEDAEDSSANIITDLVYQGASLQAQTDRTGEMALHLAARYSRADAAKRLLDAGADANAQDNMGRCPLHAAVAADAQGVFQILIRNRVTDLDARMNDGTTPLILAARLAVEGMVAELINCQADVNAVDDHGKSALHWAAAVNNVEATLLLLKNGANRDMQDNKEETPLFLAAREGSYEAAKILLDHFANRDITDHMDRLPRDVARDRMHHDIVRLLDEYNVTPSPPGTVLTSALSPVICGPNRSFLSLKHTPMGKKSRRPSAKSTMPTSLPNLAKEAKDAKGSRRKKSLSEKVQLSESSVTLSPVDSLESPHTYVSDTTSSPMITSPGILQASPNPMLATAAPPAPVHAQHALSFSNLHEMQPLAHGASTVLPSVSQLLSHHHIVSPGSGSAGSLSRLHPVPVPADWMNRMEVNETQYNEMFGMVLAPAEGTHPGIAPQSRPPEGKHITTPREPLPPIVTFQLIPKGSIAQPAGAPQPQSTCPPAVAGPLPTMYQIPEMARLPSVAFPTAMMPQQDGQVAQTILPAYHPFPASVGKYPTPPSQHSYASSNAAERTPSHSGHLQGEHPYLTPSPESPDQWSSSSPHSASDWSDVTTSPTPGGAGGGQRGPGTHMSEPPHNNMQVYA
Sequence of Pro-neuregulin-1, membrane-bound isoform (Homo sapiens) (Q02297 whole entry, looked up, the tested form may be a part, canonical isoform): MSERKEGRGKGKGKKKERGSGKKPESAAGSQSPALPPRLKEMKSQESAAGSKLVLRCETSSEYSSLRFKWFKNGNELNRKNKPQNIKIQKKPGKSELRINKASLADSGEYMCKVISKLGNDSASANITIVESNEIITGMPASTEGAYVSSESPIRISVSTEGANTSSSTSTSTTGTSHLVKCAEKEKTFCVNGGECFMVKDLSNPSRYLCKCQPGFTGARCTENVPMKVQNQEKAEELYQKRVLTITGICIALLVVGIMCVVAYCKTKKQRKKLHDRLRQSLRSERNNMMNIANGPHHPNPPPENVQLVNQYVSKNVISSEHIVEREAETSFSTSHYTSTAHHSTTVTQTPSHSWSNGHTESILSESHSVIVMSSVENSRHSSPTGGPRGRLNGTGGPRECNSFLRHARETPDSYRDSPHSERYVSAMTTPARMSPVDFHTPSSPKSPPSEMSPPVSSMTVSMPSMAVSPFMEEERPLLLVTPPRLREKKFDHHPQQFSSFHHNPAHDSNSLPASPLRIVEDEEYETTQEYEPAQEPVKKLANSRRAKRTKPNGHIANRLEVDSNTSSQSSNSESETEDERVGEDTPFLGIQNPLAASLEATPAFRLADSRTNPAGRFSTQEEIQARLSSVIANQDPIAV
Sequence of Torsin-1A-interacting protein 2 (Homo sapiens) (Q8NFQ8 whole entry, looked up): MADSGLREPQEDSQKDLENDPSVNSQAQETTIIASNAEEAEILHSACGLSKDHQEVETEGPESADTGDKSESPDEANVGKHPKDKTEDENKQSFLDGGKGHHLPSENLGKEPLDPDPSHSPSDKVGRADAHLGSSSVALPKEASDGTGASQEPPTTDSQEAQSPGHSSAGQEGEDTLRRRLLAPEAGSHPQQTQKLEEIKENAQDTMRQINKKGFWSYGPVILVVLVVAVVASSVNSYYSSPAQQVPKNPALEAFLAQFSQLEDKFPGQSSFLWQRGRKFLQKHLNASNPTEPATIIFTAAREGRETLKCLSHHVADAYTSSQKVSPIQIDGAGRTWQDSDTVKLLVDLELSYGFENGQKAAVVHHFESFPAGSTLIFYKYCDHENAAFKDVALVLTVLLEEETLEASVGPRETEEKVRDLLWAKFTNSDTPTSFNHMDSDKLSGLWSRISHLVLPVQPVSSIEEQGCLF

Consider `O=C1O[C@@H](c2ccccc2)[C@@H](c2ccccc2)N2[C@@H](c3ccccc3OCCO)[C@]3(C(=O)Nc4ccccc43)[C@@H](C(=O)Nc3nc4ccccc4s3)[C@H]12`, for which the composite z-score in [1] was 0.0741; in assay [2], 0.581; in [3] it was 0.0566; in assay [4] it was 0.841; in assay [5], 1.15; in assay [6], 2.01. Also, the composite z-score was 1.26 in assay [7]; 0.247 in assay [9]; -0.329 in assay [10]; 1.53 in assay [11]; 3.22 in assay [15]; -0.215 in assay [17]. For the same compound, the composite z-score in [18] was found to be 1.53; in assay [19] it was 1.04; in [20], 0.148. In addition, the z-score in [8] was -1.26 (inactive); in [12], 1.13 (inactive); in assay [13] it was -0.205 (inactive); in assay [14], 2.85 (inactive); in assay [16] it was 1.26 (inactive).

For the compound `CC(C)N1C(=O)c2ccccc2[C@](C)(C(=O)NCCN2CCOCC2)[C@@H]1c1ccc(CO)cc1`, the composite z-score in assay [1] is 0.755; in assay [2], 0.779; in [3], -0.104; in assay [4], -1.08; in assay [5], -0.879; in [6], 1.76. The composite z-score in assay [7] is 0.728; in assay [9] it was -0.527; in assay [10] it was -0.306; in assay [11], 1.2; in [15], 2.37; in assay [17], 0.0971. In addition, the composite z-score in [18] is 0.495; in [19], 0.1; in assay [20] it was -0.0152. In addition, the z-score was 0.185 (inactive) in assay [8]; 0.608 (inactive) in [12]; 0.516 (inactive) in [13]; 0.511 (inactive) in assay [14]; -0.487 (inactive) in [16].

Regarding `Cc1ccc(N2C(=O)c3ccccc3[C@@H](C(=O)NC3CC3)[C@@H]2c2ccc(CO)cc2)nc1`, the composite z-score in assay [1] was 1.17; in assay [2] it was -0.78; in [3], -0.149; in assay [4], -1.26; in [5], -1.63; in assay [6], -1.14. Further, the composite z-score in [7] was 0.058; in assay [9], -0.479; in assay [10] it was -0.134; in assay [11], -1.57; in [15], 2.35; in assay [17] it was 0.297. The composite z-score is -0.912 in assay [18], -1.44 in assay [19] and -0.281 in assay [20]. In addition, the z-score is 0.554 (inactive) in assay [8]; -1.31 (inactive) in assay [12]; -0.916 (inactive) in [13]; -0.486 (inactive) in assay [14]; 0.387 (inactive) in [16].

As for `COc1ccccc1CN1C(=O)c2ccccc2[C@@H](C(=O)NC2CC2)[C@@H]1c1ccc(CO)cc1`, the composite z-score in assay [1] is 0.11; in assay [2], 0.293; in assay [3], 0.0233; in assay [4] it was 0.986; in [5], 1.48; in assay [6], 1.12. Also, the composite z-score came to 1.29 in assay [7]; 0.592 in assay [9]; 0.075 in assay [10]; 1.54 in [11]; 2.28 in assay [15]; 0.488 in assay [17]. Also, the composite z-score in [18] came to 1.47; in assay [19], 1.06; in assay [20] it was 0.194. The z-score was -3.17 (inactive) in assay [8]; 0.827 (inactive) in [12]; -0.392 (inactive) in assay [13]; 0.344 (inactive) in assay [14]; 0.772 (inactive) in assay [16].

As to `COC(=O)[C@@]1(CCC(=O)OC(C)(C)C)N=C(c2ccc(OCCCO)cc2)O[C@H]1c1ccccc1N=[N+]=[N-]`, the composite z-score in [1] is 0.165; in assay [2], -0.15; in [3], -0.0354; in [4], -0.312; in [5] it was -0.0015; in assay [6], 1.26. Moreover, the composite z-score is 1.06 in [7]; -0.161 in assay [9]; 0.119 in assay [10]; 1.28 in assay [11]; 1.83 in [15]; -0.309 in [17]. Further, the composite z-score is 0.714 in [18], 0.388 in assay [19] and -0.0828 in assay [20]. In addition, the z-score is 3.09 (inactive) in assay [8]; 0.0049 (inactive) in assay [12]; -0.786 (inactive) in assay [13]; 33.6 (active) in [14]; 0.817 (inactive) in [16].
